# Reference: PubChem BioAssay (NCATS)
# Records with an inconclusive call do not appear. Values without a mark were called inactive. The source made the active and inactive calls. The call rests on the fitted dose curve; in most records, active means well fitted cell-killing curve with a large enough effect; inconclusive means small, poorly fitted or top-dose-only effect, or effect the other way; inactive means flat fitted curve, though single readings scatter.
# Test system: CASKI
# Assay: Primary qHTS to identify gynecologic anti-cancer compounds using libraries of approved drugs and bioactive compounds (AID 1345084); further: nearly all actives have a fitted effect of over 55% in size
# Conditions: Gynecologic cancer cell panel viability, ATPlite luminescence, 48 h; series mostly up to 57.5 µM; activity change, negative = cytotoxicity: at the top concentration
# How it was run: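 Cytotoxicity screen measuring ATP content by luciferase luminescence. Each compound is applied at five concentrations for 48 h at 37 C with 5% CO2.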
# On the % scale 0 is the no-effect control and ±100 the full control effect; potency means the concentration at half of the fitted maximal effect.
SMILES,"activity change, negative = cytotoxicity",Potency
COc1cc(OC)c2c(=O)[nH]c(-c3cc(C)c(OCCO)c(C)c3)nc2c1,-24.9%,–
COc1ccc(C2=NC(c3ccc(Cl)cc3)C(c3ccc(Cl)cc3)N2C(=O)N2CCNC(=O)C2)c(OC(C)C)c1 (stereo unspecified),10.8%,–
CCn1c(=O)c(-c2ccc(-c3cncs3)cc2Cl)cc2cnc(Nc3ccc(N4CCN(C)CC4)cc3)nc21,-11.2%,–
COC(=O)c1ccc2c(c1)[nH]c1ncnc(NCCCN3CCCCC3)c12,-7.22%,–
CN1CCN(c2ccc(Nc3cc(-c4cccc(-n5ccc6cc(C7CC7)cc(F)c6c5=O)c4CO)cn(C)c3=O)nc2)CC1,7.87%,–
O=c1nc(-c2ccccn2)sc2ccccc12,15.9%,–
CNc1nc(Nc2ccc(C(=O)N3CCOCC3)cc2OC)nc2[nH]cc(Cl)c12,-16.3%,–
Cn1cc(-c2ccc3c(c2)CCN3C(=O)Cc2cccc(C(F)(F)F)c2)c2c(N)ncnc21,-1.11%,–
C=C1CCC2[C@](C)(CCC[C@@]2(C)C=O)[C@H]1CC/C(C)=C/CO (stereo partly specified),-2.33%,–
CC1(CO)CC(O)[C@]2(C(=O)O)CCC34CC3(C=CC3[C@]5(C)C(CC[C@]34C)C(C)(CO)[C@@H](O)[C@H](O)[C@@H]5O)C2C1 (stereo partly specified),-3.27% [at 25.3 µM],–
C/C=C(/C)C(=O)O[C@@H]1C[C@@H](OC(=O)CC(C)C)C2(C)C3C(=O)C=C(C)C2C3C1(C)C (stereo partly specified),-6.56% [at 25.3 µM],–
O=C(NCCCN1CCOCC1)c1cnn2c(-c3ccccc3)cc(-c3ccccc3)nc12,-1.47%,–
Cc1cc(OCCCS(C)(=O)=O)cc(C)c1-c1cccc(COc2ccc3c(c2)OCC3CC(=O)O)c1 (stereo unspecified),8.98%,–
CC1=C(C(=O)OC2CCCCC2)C(c2ccc([N+](=O)[O-])cc2)C2=C(CC(C)(C)CC2=O)N1 (stereo unspecified),-0.34%,–
CC1(C)CC[C@]2(C(=O)O[C@@H]3O[C@H](CO)[C@@H](O)[C@H](O)[C@H]3O)CC[C@]3(C)C(=CCC4[C@@]5(C)CC[C@H](O[C@@H]6O[C@H](C(=O)O)[C@H](O)[C@H](O)[C@H]6O)C(C)(C)C5CC[C@]43C)[C@@H]2C1 (stereo partly specified),4.95% [at 25.3 µM],–
CCN1CCN(Cc2ccc(C(=O)Nc3ccc(C)c(Oc4ccc5c(c4)CC(=O)N5)c3)cc2C(F)(F)F)CC1,-14%,–

SMILES,"activity change, negative = cytotoxicity",Potency
CC(=O)c1c(C)cc2cccc(O)c2c1O[C@@H]1O[C@H](CO)[C@@H](O)[C@H](O)[C@H]1O,-12.2% [at 38.5 µM],–
O=C(Nc1ccc(N(Cc2ccsc2)C(=O)Cn2nnc3ccccc32)cc1)C1CC1,3.75%,–
COc1ccc(CCc2nc3cc(-c4c(C)noc4C)ccc3n2CC(C)N2CCOCC2)cc1Cl (stereo unspecified),-19.1%,–
CNc1cccc(CCOc2ccc3c(c2)CN(CC(F)(F)F)C(=O)[C@H](CC(=O)O)C3)n1,-0.472%,–
CC(C)(O)c1ccn2c(-c3ccc(F)c(-c4ccc(F)cc4C#N)c3)cnc2c1F,4.52%,–
Cc1[nH]c2ccccc2c1CCNCc1ccc(/C=C/C(=O)NO)cc1,–,447 nM (active)
C[C@@H]1O[C@@H](O[C@H]2[C@@H]3C=CO[C@@H](O[C@@H]4O[C@H](CO)[C@@H](O)[C@H](O)[C@H]4O)[C@@H]3[C@@]3(CO)O[C@@H]23)[C@H](O)[C@H](OC(=O)/C=C/c2ccccc2)[C@H]1O,-14% [at 25.3 µM],–
C=C1C(=O)OC[C@@H]1C/C=C(\C)CC1CC(C)C(=O)O1 (stereo partly specified),-6.22%,–
COc1ccc(S(=O)(=O)n2cnc3cc(C)c(C)cc32)cc1,-2.26%,–
C[C@@H]1O[C@@H](O[C@H]2CC[C@@]3(C)C(CC[C@]4(C)C3CC=C3[C@@H]5CC(C)(C)CC[C@]5(C(=O)O[C@@H]5O[C@H](CO)[C@@H](O)[C@H](O)[C@H]5O)CC[C@]34C)[C@]2(C)CO)[C@H](O)[C@H](O[C@@H]2O[C@H](CO)[C@@H](O)[C@H](O)[C@H]2O)[C@H]1O (stereo partly specified),-6.26% [at 11.6 µM],–
CCCOc1ccc(S(=O)(=O)N2CCN(CCO)CC2)cc1-c1nc2c(CCC)cn(CC)c2c(=O)[nH]1,13.7%,–
COc1ccc(CCCN2CCC(COC(c3ccccc3)c3ccccc3)CC2)cc1,-18.6%,–
CCNc1nc(Nc2cc(F)c(C(=O)N3CCOCC3)cc2OC)ncc1C(F)(F)F,-5.31%,–
CC(=O)O[C@@H]1[C@@H](OC(C)=O)[C@H](C)O[C@@H](O[C@H]2[C@@H]3C=CO[C@@H](O[C@@H]4O[C@H](CO)[C@@H](O)[C@H](O)[C@H]4O)[C@@H]3[C@@]3(CO)O[C@@H]23)[C@@H]1OC(=O)/C=C/c1ccccc1,11.8% [at 25.3 µM],–
OC(c1ccc(-c2ccc(CN3CCN(Cc4ccncc4)CC3)cc2)c(F)c1)(C(F)(F)F)C(F)(F)F,6.49%,–
